Columns and labels:
Assay type in all cases: functional
Plasmodium falciparum [1] = assay: GSK_TCMDC: Inhibition of Plasmodium falciparum 3D7 in whole red blood cells, using parasite LDH activity as an index of growth. Test compounds present at 2uM
Plasmodium falciparum [2] = assay: GSK_TCMDC: Inhibition of Plasmodium falciparum Dd2 in whole red blood cells, using parasite LDH activity as an index of growth. Test compounds present at 2uM
HepG2 = assay: GSK_TCMDC: Percent inhibition of human HepG2 cell line. Test compounds present at 10uM.

SMILES | Inhibition (Plasmodium falciparum [1]) [%] | Inhibition (Plasmodium falciparum [2]) [%] | Inhibition (HepG2) [%]
CN(C)CC(=O)Nc1ccc(Nc2nccc(NCC(O)c3ccccc3)n2)cc1 (stereo not drawn) | 95 | 2 | 0
COc1cccc(Nc2nc(N)c3ccccc3n2)c1.Cl | 88 | 47 | 18
CCC1(c2ccccc2)N=C(N)N(CCCc2ccccc2)C1=O (stereo not drawn) | 90 | 96 | 17
O=C(NCc1cc2c(cc1Cl)OCO2)c1ccc(CNC2CCN(Cc3ccccc3)CC2)cc1.O=C(O)C(F)(F)F | 100 | 47 | 11
CNc1ccc(CNCc2cccc(-c3ccc(-c4nc5cccc(C)c5[nH]4)s3)c2)cc1.O=C(O)C(F)(F)F | 100 | 88 | 23
CC(C)(C)N1CCC(N(Cc2ccc(-c3ccc(C(F)(F)F)cc3)cc2)C(=O)Cn2c(CCc3cccc(F)c3F)cc(=O)c3ccccc32)CC1.O=C(O)C(O)C(O)C(=O)O | 100 | 97 | 100
COc1cc(-c2nc3c4ccccc4c4ccccc4c3[nH]2)cc(OC)c1OC | 90 | 10 | 4
CCCc1ccc(C2CCN(CCCCNC(=O)c3ccc(NC(=O)c4ccc(Cl)cc4)cc3)CC2)cc1 | 100 | 100 | 39
CC1CN(c2cc(=O)n(Cc3ccc(NC(=O)Nc4ccc(-c5ccccc5)cc4)cc3)cn2)CC(C)N1.O=C(O)C(F)(F)F (stereo not drawn) | 87 | 20 | 0
COc1ccc2nccc(N3C[C@H]4C[C@@H]3CN4CCNCc3ccc4c(n3)NC(=O)CS4)c2n1.Cl | 99 | 0 | 21
CC(Oc1ccc(Cl)cc1Cl)c1nc(-c2ccc(NC(=O)c3ccco3)cc2)no1 (stereo not drawn) | 92 | 82 | 7
COc1ccc(CCNC(C)Cc2ccc(C(=O)Nc3ccc(CC(C)NCCc4cccc(Cl)c4)cc3)cc2)cc1 (stereo not drawn) | 100 | 89 | 99
O=C(Nc1ccc(C(F)(F)F)cc1)c1cccc(S(=O)(=O)NC2CCN(CC3CCCCC3)CC2)c1.O=C(O)C(F)(F)F | 99 | 12 | 18
O=C(Cc1cccnc1)N(Cc1ccc(-c2ccc(CNCc3cccnc3)cn2)cc1)C1CCN(Cc2ccccc2)CC1.O=C(O)C(F)(F)F | 93 | 6 | 8
CCCc1c(C(=O)OCC)c2cc(O)ccc2n1-c1ccc(OC)cc1 | 100 | 99 | 0
CCCCn1c(Sc2ccc(C#N)c([N+](=O)[O-])c2)nnc1-c1cc(OC)cc(OC)c1 | 94 | 70 | 7
CC(C)(C)c1ccc(CNC(=O)COc2ccc(-c3nnc(-c4cccc([N+](=O)[O-])c4)o3)cc2[N+](=O)[O-])cc1 | 93 | 25 | 10
COCCCNC(=O)C1CCN(C(c2ccc(Cl)cc2)c2ccc(Cl)cc2)CC1 | 91 | 63 | 5
COc1ccc2nccc([C@H](O)CN3CCC(NCc4nc5cccc(F)c5[nH]4)CC3)c2c1.O=C(O)C(=O)O | 98 | 0 | 0
Cn1nc(-c2ccc(CN[C@@H]3CCc4ccc(O)cc43)cc2)c2cnc(NCCCN3CCCC3)nc21 | 100 | 61 | 8
O=C(CCc1c[nH]cn1)Nc1cccc(-c2ccc(-c3nc4cc(F)ccc4[nH]3)cc2)c1 | 100 | 79 | 18
N#Cc1ccc(NC2(C(=O)N3CCN(c4cccc(Cl)c4)CC3)CC2)c2ccccc12 | 94 | 66 | 0
Cn1nccc1C(=O)NCCNCc1ccc(-c2ccc(-c3nc4cc(C(F)(F)F)ccc4[nH]3)s2)cc1.O=C(O)C(F)(F)F | 100 | 99 | 48
Cn1c2c(c3ccccc31)CN(CCC1(c3ccc(Cl)c(Cl)c3)CN(C(=O)c3ccccc3)CCO1)CC2 (stereo not drawn) | 97 | 88 | 10
CN(Cc1cccc(F)c1)C1CCN(c2cc(NC(=O)c3cccc(F)c3)ccn2)CC1.O=C(O)C(F)(F)F | 94 | 13 | 12
Clc1cc(Nc2ncnc3cc(C#C[C@H]4CCCN4)sc23)cc2nc(Cc3ccccc3)[nH]c12.O=C(O)C(F)(F)F | 91 | 57 | 29
